± gives the standard deviation of the averaged measurements. The full ranking holds about 25,000 sequences; the median of “ln(normalized median fluorescence intensity)” is about 7.9, and the highest 2% start at about 11. This is one part of a sample in which the highest values are shown more often than they occur.
Tested on: PfAP2-I AP2 domain 3 (GST-tagged)
Assay: gcPBM binding intensity (ln(normalized median fluorescence intensity)); higher = stronger DNA binding
Summary of the method: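 Each value is the highest Masliner-normalised natural-log median intensity across replicate spots of either orientation of a probe. The probes were primer-extended double-stranded 36-bp intergenic genomic sequences on an Agilent 4 × 180k array, alongside negative controls, exposed for 1 h to GST-tagged P. falciparum DNA-binding domains expressed in E. coli. Bound protein was picked up with Alexa488 anti-GST antibody and scanned at 488 nm.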

Row | Sequence | gcPBM binding intensity (ln)
1 | TAATATATATATATGGTGCATTTAATTTATATATAA | 11.2 ± 0.74
2 | GCATGCACGGAAAAAAGTACATATATAAATTTGGTT [XGTACX_site3393] | 8.2 ± 0.52
3 | GACATATTCCCCCCCACACACACACCCACATACATA [CACACA_site2302] | 10.8 ± 0.26
4 | TTTTGAATTAAACAAGCATGCTTTATTTACTTCTTA [TGCATGCA_site289] | 7.59 ± 0.86
5 | ATAACAAAATGAAGAGTGCATTACCAAGTGGGTAAA [GTGCAC_site9450] | 10.93 ± 0.014
6 | TGTAATGTTTACAACACACAAATTATAAATACAAAA [CACACA_site5047] | 7.67 ± 0.59
7 | ACAAAACGAACATACGCATGTGTGTACATTAATATA [TGCATGCA_site922] | 8.14 ± 0.099
8 | AAGGAATATGTATATACACACAGGTACATATATATA [CACACA_site441] | 8.16 ± 0.71
9 | ATATAAATATATTGCACACACAATTATTATTATTAT [CACACA_site7147] | 10.1 ± 0.45
10 | TGAACATATTAAAATTGTACATATGCACAATATGTA [XGTACX_site6801] | 8.53 ± 0.29
11 | ACATTTACAAGGAAAGTGCATATAAGAAAAATAAAA [GTGCAC_site9587] | 10.2 ± 0.11
12 | TTATAATATGGATACACACACATATATAAATATATA [CACACA_site5314] | 7.68 ± 0.38
13 | ATGTTCTTTAAAACCACACACCCCCCAACCCCCCTC [CACACA_site2373] | 10.6 ± 0.36
14 | AAAAATGTATGTATGGTGCAGTATTCATATCATTTT [GTGCAC_site9458] | 10.93 ± 0.057
15 | CTTAATAAGAATAAATGTACAAGGGATAAAAAATTT [XGTACX_site3213] | 8.02 ± 0.73
16 | ATTGTCAAAACACGCACACACATATACATAATAACA [CACACA_site1742] | 8.2 ± 0.37
17 | ATCATCTTTATTCAAGTGCACTGAAAATTTTTTATA [GTGCAC_site9801] | 11.1 ± 0.32
18 | ATCAACATTACATTTAGTACACATATATTTCTATGT [XGTACX_site4436] | 8.16 ± 0.36
19 | CCGTACAATTTTGTCACACATAAAATACTTATGTAT [CACACA_site4871] | 7.66 ± 0.51
20 | TATGTACACCCATATACACACCTCTATAATATATAT [CACACA_site4563] | 8.38 ± 0.18
21 | AGTACATTTTTGTGTGTGCACTAATATTATATACTT [GTGCAC_site9568] | 11.3 ± 0.62
22 | TATATATTATATATATGTACATATTGTTGTGTATAT [XGTACX_site767] | 7.92 ± 0.43
23 | AAAAAAAAAAAAAGTGCACACTTTTAATATAAATAT [CACACA_site3314] | 10 ± 0.35

Row | Sequence | gcPBM binding intensity (ln)
24 | CAACCATTTGTAGGTAAACACACATTATTATTAATA [CACACA_site8842] | 7.47 ± 0.46
25 | TATGTTGTTTATTTAGTGCATATTTAAATATTATAA [GTGCAC_site9601] | 10.16 ± 0.078
26 | AATGTCCTTATTTGCACACACACATATAAGAAATTT [CACACA_site3186] | 9.91 ± 0.23
27 | AATCATAAACATTATGCACACAAAAATAAAAAAAAA [CACACA_site8289] | 9.81 ± 0.11
28 | ATTTATAAAATTAATGCACACATCAGCATTTATAAA [CACACA_site1025] | 11.3 ± 0.79
29 | ATATTTTATATATTTGTGCACAATATTATAATATAT | 11.04 ± 0.049
30 | TATGTGCACCCATGTACATGCGGACATATGTTATAT [TGCATGCA_site383] | 11 ± 0.9
31 | ATATATCATAATAAAAGTACTTATATATTTTATATA [XGTACX_site560] | 7.59 ± 0.33
32 | TATGTAATAAAATATACACACAATATACTTATATAT [CACACA_site3682] | 7.53 ± 0.55
33 | ATACATTCAAAATATACACACATATATCTATAATAT [CACACA_site6576] | 7.69 ± 0.65
34 | AAAAAAAAAAATATAACACACAAAAAATTGTATCGA [CACACA_site1144] | 7.53 ± 0.26
35 | AATATTGTTCACAAGGTGCTTTTTATTCATACTAAT | 8.86 ± 0.18
36 | TTAAAAAAGTAATTAACACACAATAATGTAATGCAT [CACACA_site4176] | 8.18 ± 0.55
37 | ATACCTATTTGATGAGTGCATTATCCAATATATGTA | 11.3 ± 0.65
38 | ATAAATATTATTTTACGTACATATTTATGAAGTATT [XGTACX_site8746] | 7.92 ± 0.29
39 | TGCCATCATATCATAGGTACACAAACATATAAAGAA [XGTACX_site4137] | 8.22 ± 0.82
40 | TTTTCTTTTTCCAAAAGTACGTAATTTAAACATTTT [XGTACX_site2066] | 7.83 ± 0.43
41 | AGTAGCAAATATTAAGTGCATATTATATAATGTGTA [GTGCAC_site9546] | 9.04 ± 0.16
42 | AAATATAATAATACATTGCACATATATTATATATAT [TGCATGCA_negctrl_site611] | 8.53 ± 0.64
43 | AAAAAAAAAAGAAACACACACATATAGATTTATAAC [CACACA_site6927] | 7.69 ± 0.69
44 | ATATATATATATGAAAGTACACATCTATTTTTTCTT [XGTACX_site6059] | 9.29 ± 0.18
45 | AAAATAAATAAATATACACACCATATATATATTTTT [CACACA_site5573] | 7.61 ± 0.39
46 | TTTATTTTCCAAAGGGTGCACATAGTTAAAACGATA [GTGCAC_site9855] | 11.1 ± 0.29

Row | Sequence | gcPBM binding intensity (ln)
47 | ATTATTCATTTATGTAGTACATTTTAATACATTTAA [XGTACX_site3599] | 7.75 ± 0.6
48 | AAATTAAAGATAAAAGTGCAAAATTATAAATTTATT | 9.64 ± 0.071
49 | GTATAAAAGTAACTAGTGCATTACATATGAATAAAA | 11.4 ± 0.6
50 | TTATTATAATCATTAGTGCATATATTATTTTTATAT | 9.795 ± 0.049
51 | AATAAAATGAGATGTTGTACAGTTTTGATATATGCA [XGTACX_site3052] | 7.96 ± 0.19
52 | AACATACATAAACACACACACACACCCACAGAGACA [CACACA_site4430] | 8.32 ± 0.22
53 | CTTGAAAAAATAAAAACACACAATGTGTTTTTGAAT [CACACA_site3283] | 7.42 ± 0.68
54 | TACTTCATATAATTAGCACACAATAATTTCTCATTT [CACACA_site2872] | 8.31 ± 0.45
55 | TCTAATTTAAAATACACACACATATCTATAATATAT [CACACA_site7029] | 7.63 ± 0.28
56 | ATGTGATAGAAGTACACACACATATGTATTTATAAT [CACACA_site5075] | 7.84 ± 0.59
57 | AAAAAAAAAATACAGGTGCAATAAGAAAAAAATGGT | 11.4 ± 0.57
58 | AAAATATAATATAATGCACACATAAAAAAAAAATCA [CACACA_site7922] | 10.8 ± 0.64
59 | TTCTTGTTCCTGAAAGTGCATATAACAAAAATAACA [GTGCAC_site9635] | 9.99 ± 0.3
60 | ATTTTTATTTTATATACACACAATAATAATATAATA [CACACA_site4015] | 7.83 ± 0.43
61 | GATAATCAGAATGGGGTGCAAAGAAAAAAAAAAAAA | 10.7 ± 0.46
62 | TAGTGATATAATTATGTGCACTTAATACAGGTCGAT | 10.9 ± 0.3
63 | AATTTAATATAATGCACACATAAAACAAAAACAAAA [CACACA_site529] | 10.8 ± 0.72
64 | AACTAATAGTATATTACATGCAAAAGTAAAAGTAAA [TGCATGCA_site411] | 8.02 ± 0.78
65 | GTATATATCTAAAAATATATATATATATATATATAT [CACACA_negctrl_site788] | 9.37 ± 0.72
66 | AATGAGAATTTTATTACACACTTTAATATATTTTCA [CACACA_site784] | 7.7 ± 0.53
67 | AATTTAATATAATGCACACATAAAAAAAAATTCAAA [CACACA_site2062] | 11 ± 0.79
68 | AAAATTAAAAATAACACACACATATATATATTTATA [CACACA_site2776] | 7.66 ± 0.34
69 | TGCATAATTAAAAATGGTACACTGTATTTATAATAT [XGTACX_site1575] | 7.95 ± 0.61

Row | Sequence | gcPBM binding intensity (ln)
70 | TTAAAGCACCCATGCACACACACAAGGGAAAAGAAA [CACACA_site4289] | 10.9 ± 0.92
71 | ATATCATTTTCCTGCACACATAAATTTATATAATAT [CACACA_site1048] | 9.45 ± 0.38
72 | TAAATATATTAAGCTTGTACATGAAAAAAAAAAAAA [XGTACX_site3264] | 8.1 ± 0.59
73 | TCCTTATAAATATATATATAATATATATATATATAT [CACACA_negctrl_site293] | 8.86 ± 0.2
74 | ATTACAATATATACGTGTACATATTACCACCGCTAC [XGTACX_site2308] | 8.46 ± 0.7
75 | TATTAATAATTAAGTTGTACATTAATTAATATACTG [XGTACX_site6994] | 7.46 ± 0.41
76 | TGTTATATGTTCAAATGTACAAATCATATACATGTT [XGTACX_site3192] | 7.5 ± 0.65
77 | CATGAATATTTTAATGTGCACATTTATCATTATATG | 9.5 ± 0.21
78 | AAATTAGACTATAATACACACATAAAAAAAAAATCA [CACACA_site7672] | 7.79 ± 0.4
79 | TATATGTGATAACACGCACACAAATGTATATAATTT [CACACA_site2593] | 8.1 ± 0.28
80 | GAACATTTGAAATATGCACACATGTATAAACCTACA [CACACA_site2654] | 8.7 ± 0.4
81 | ATATATTATGGGTGTGCACACAATATTTATATGTTC [CACACA_site2270] | 9.59 ± 0.23
82 | ATAAAAATAAAAAGTGTGCACACAAAAATATATATA [GTGCAC_site9931] | 9.96 ± 0.33
83 | ATATTTCTGTCAAGCACACATAATATTAAAATATGT [CACACA_site4330] | 7.91 ± 0.49
84 | AAAAAGGTTAAGGTAGTGCATAATAAAGAATATTAA | 11 ± 0.45
85 | GAAATTACTTTATAAACACACATTTATTTTATTTTA [CACACA_site7007] | 7.95 ± 0.26
86 | TTTTGTTTATGTGTGCATTATATTATATTTTTTATT [TGCATGCA_negctrl_site146] | 10.9 ± 0.45
87 | TATATATGTGTATAGAGTACACGTTTTTTTTAATAT [XGTACX_site3128] | 7.71 ± 0.38
88 | TCCGCATGTACATGGGTGCACATAACACCCATTTAA [GTGCAC_site9881] | 10.4 ± 0.44
89 | ATATGTGTGTGTATTTGTACCCAATTTTTATATATA [XGTACX_site4948] | 8.29 ± 0.43
90 | TCAATTTGGAACGGTATGCACTAATTTTATATTTTT | 9.02 ± 0.19
91 | AGAGGAAAAATAAAAGGAAAAAAGAAAATAATATTG [CACACA_negctrl_site852] | 7.45 ± 0.73
92 | GGTGTTTTTCACAGATGTACACAAATAAAAAAGAAA [XGTACX_site4454] | 8.39 ± 0.47
